Bioassay records (PubChem)
IL-1B inflam inh – blocks inflammasome-driven IL-1 beta release | activity change, % at 57.5 µM | THP-1 LPS/ATP IL-1B secretion, AlphaLISA, 16 h; active compounds read low | AID 743279 | 4.7% of 360,000 active; in the data active = activity change below about -50%; inconclusive = mostly about -30% to -49%
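Secreted IL-1B measured by AlphaLISA bead assay after 16 h compound exposure of THP-1 cells; compounds (final up to 57.5 uM) added 1 h before LPS (250 ng/mL) and ATP (1.25 mM) stimulation; lower signal means less secretion.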
HT1080 IDH1KD tx – toxicity to HT-1080 IDH1 knockdown cells (counter line); AID 686971; HT-1080 IDH1 knockdown viability, ATP luminescence, 48 h; Potency, µM (doses to about 46.1 µM), without a hit: at the top dose activity, negative = toxicity, actives largely listed as cytotoxic; 2% of 360,000 active;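 note: potency is the fitted concentration of half-maximal effect; 0% = DMSO wells and -100% = cell-free medium wells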
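In this qHTS, HT-1080 cells depleted of IDH1 are exposed for 48 h at 37 °C to compound titrations. Toxicity is scored from CellTiter-Glo luminescence, with DMSO as full viability and medium alone as none.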
ELG1 repair inh – inhibitors of ELG1-dependent DNA repair in HEK293T cells; HEK293T ELG1-luciferase reporter, luminescence, 16 h; DNA damage induced by 5-fluorouridine; Potency, µM (titrated, usually from 46.1 µM), for the others: at the top dose activity change, negative = inhibition, most hits filed as inhibitors; 2.3% of 330,000 active; AID 504467; note: potency is the fitted concentration of half-maximal effect; nearly all actives have a fitted effect of over 55% in size
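In this reporter screen, reduction of luminescence relative to DMSO vehicle indicated activity. Compounds and 5-fluorouridine were added together to 2,000 cells per well, incubated for 16 hr at 37 °C, then developed with ONE-Glo.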
HT1080NT lethal – kills 2HG-producing HT-1080-NT fibrosarcoma cells; Potency, µM (highest dose often 46.1 µM), without a hit: at the top dose activity, negative = less viability, most hits filed as cytotoxic; 1.6% of 360,000 active; HT-1080-NT fibrosarcoma viability, CellTiter-Glo ATP luminescence, 48 h;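 note: NT is the 2HG producing partner of a matched IDH1 knockdown line; potency is the fitted concentration of half-maximal effect; 0% = DMSO-treated cells and -100% = media-only wells without cells; nearly all actives have a fitted effect of over 55% in size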
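Viability by CellTiter-Glo luminescence after 48 h compound exposure at 37C of HT-1080-NT cells (750/well, RPMI, 5% FBS). % activity scaled between DMSO wells and medium-only wells, then curve-fitted and categorized by curve class.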
DT40 TDP1 no CPT – qHTS for Inhibitors of human tyrosyl-DNA phosphodiesterase 1 (TDP1): qHTS in cells in absence of CPT. DT40 Tdp1-/- hTDP1 cells, no CPT, ATP luminescence, 48 h. Potency, µM (top dose mostly 46.2 µM), without a hit: at the highest dose activity change, negative = growth inhibition, actives largely listed as inhibitors. 15% of 420,000 active. AID 686978, 2013; note: potency is the fitted concentration of half-maximal effect; nearly all actives have a fitted effect of over 55% in size
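Growth of hTDP1-complemented DT40 Tdp1-knockout cells is measured by ATP luminescence after at least 48 hr compound exposure at 37 °C, with DMSO substituting for the 20 nM CPT used in the parallel screen.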
DT40 TDP1 CPT – growth inhibition of DT40 Tdp1-/-;hTDP1 cells with camptothecin (screen for TDP1 inhibitors) | chicken DT40 Tdp1-/-;hTDP1 cells + 20 nM CPT, ATP luminescence, 48 h | Potency, µM (top dose mostly 46.2 µM), for inactives: at the top dose activity change, negative = growth inhibition, hits mostly inhibitors | 12% of 420,000 active | AID 686979; note: potency is the fitted concentration of half-maximal effect; nearly all actives have a fitted effect of over 55% in size
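Cell growth measured by CellTiter-Glo luminescence after a minimum 48 h, 37 C compound exposure with 20 nM CPT in Tdp1-knockout DT40 cells stably expressing hTDP1, seeded 400/well; qHTS titration format.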
Numbers without * were called inactive; u = inconclusive; x = no result shown; [ ] = dose if it differs, or a comment. An excerpt weighted towards active compounds, which were near 19% of everything screened. Unless noted, calls come from the whole dose curve; as a rule, active = well fitted curve in the direction sought with a large enough effect; inconclusive = small, poorly fitted or top-dose-only effect, or another doubt; inactive = no such curve, though single readings can be large; an effect the other way counts as inactive or inconclusive. Unless noted, % is set by controls: 0 for no effect and ±100 for the full control effect.

SMILES	IL-1B inflam inh	HT1080 IDH1KD tx	ELG1 repair inh	HT1080NT lethal	DT40 TDP1 no CPT	DT40 TDP1 CPT
Cn1c(-c2cccc(F)c2)nc2c1c(=O)[nH]c(=O)n2Cc1ccccc1	23	u	u	u	-26%	-5%
O=S(=O)(Nc1cc(Sc2cccc3cccnc23)c(O)c2ccccc12)c1ccccc1	x	x	9.2µM*	x	x	x
N#Cc1c(-n2ncnc2-c2ccc(F)cc2)sc2c1CCCCC2	x	x	x	x	-23%	1%
Cc1ccc(CNC(=O)[C@H]2C[C@@H]2[C@H](NP(=O)(c2ccccc2)c2ccccc2)c2ccccc2)o1	13	0%	-16%	-9%	21µM*	u
C/C(=N\NC(=O)COc1ccc(C#N)cc1)c1ccccc1OC(F)F	-1	-12%	-10%	-23%	u	-21%
COc1ccc(-c2nc3ccccc3c(=O)n2CCOc2c(C)cccc2C)cc1	45	11%	-7%	11%	u	-14%
O=C1NC[C@H](CCCCN2C[C@H](Cc3ccc(O)cc3)N(CCC3CCCCC3)C(=O)C2=O)N(CCc2ccc(O)cc2)C1=O	-7	u	x	12%	4%	0%
Cc1ccc(/C=C/c2ccc(N(C)C)cc2)[n+](C)c1	-2	u	29%	-30%	0.41µM*	0.52µM*
COc1cccc(Cn2c(-c3nonc3N)nc3ccccc32)c1	50	2.1µM*	22%	2.6µM*	2.9µM*	2.9µM*
COc1cc([C@@H]2c3cc4c(cc3C(O[C@@H]3O[C@@H]5COC(c6cccs6)O[C@H]5[C@H](O)[C@H]3O)C3COC(=O)[C@@H]32)OCO4)cc(OC)c1O (stereo partly drawn)	x	x	x	x	0.013µM*	0.012µM*
COc1ccc(C2C=C(C)Nc3nc4ccccc4n32)cc1 (stereo not drawn)	21	-6%	u	-3%	18µM*	-4%
CN(C(=O)C=Cc1ccco1)c1ccccc1	-5	14%	x	23%	u	u
CSc1nc(=O)[nH]c2nc[nH]c12	x	x	x	x	-2%	-2%
CN(C)CCCn1c(=O)n(CCc2ccccc2)c(=O)c2c3c(sc21)CCCCC3	u	0%	3%	5%	23µM*	u
CCNC(=O)C1(C)CCCN1C(=O)c1ccc2c(c1)OCO2 (stereo not drawn)	0	7%	x	21%	2%	-4%
CC(C#N)On1c(SC(C)C#N)nc2ccccc2c1=O (stereo not drawn)	12	0%	0%	0%	-2%	-3%
Cc1ccccc1COc1ccc(/C=N/NC(=O)c2nnn(-c3nonc3N)c2CN2CCC(C)CC2)cc1	u	-2%	5%	-18%	3.3µM*	10µM*
COC(=O)c1[nH]c2ccc(C)cc2c1NC(=O)CN1CCN(C(=O)c2ccccc2)CC1	28	0%	21µM*	0%	u	u
Cc1ccc(C)c(CNC(=O)c2ccc3c(c2)nc2n3CCOC2)c1	x	x	x	x	-23%	-3%
N#Cc1c(NC(=O)C2CC(Cl)=CCC2C(=O)O)sc2c1CCCC2 (stereo not drawn)	-2	0%	9%	0%	3%	14%
C/C(=N\NC(=O)c1ccc(CSc2nc(C)cc(C)n2)cc1)c1ccco1	-2	27%	u	16%	-24%	3%
COc1cccc(NC(=O)N(CCCN2CCOCC2)C(C)c2cc3ccccc3o2)c1 (stereo not drawn)	-4	-12%	-15%	16µM*	u	u
COc1ccc(S(=O)(=O)c2cc(NS(=O)(=O)c3ccc(Cl)cc3)c(C)c(C)c2O)cc1	x	x	x	x	16µM*	-19%
COCCNC(=O)c1cc(-c2ccccc2)n(Cc2cc(C)no2)n1	-13	0%	9%	2%	-8%	-18%
CCN1CCN(c2cc(N3CCN(C(=O)c4ccco4)CC3)c3c4c(onc24)-c2ccccc2C3=O)CC1	-52*	u	-11%	u	9.2µM*	7.3µM*
SMILES	IL-1B inflam inh	HT1080 IDH1KD tx	ELG1 repair inh	HT1080NT lethal	DT40 TDP1 no CPT	DT40 TDP1 CPT
Clc1ccc(-c2nnc3sc(-c4ccc(Br)o4)nn23)c(Cl)c1	5	-3%	9%	-5%	u	-24%
CC(=O)N1Cc2cc(C(=O)NCC(F)(F)F)nc(-c3cccc(-c4cccnc4)c3)c2[C@H]1CCO	-10	16%	x	-4%	-19%	-20%
O=C(NCc1cccnc1)c1ccc2c(c1)N(Cc1ccccc1)CCS2	-21	-24%	u	-24%	u	u
COc1ccc(CN2CCN(C3CCC3)CC2CCO)c(F)c1 (stereo not drawn)	20	-6%	-2%	-3%	-10%	-12%
CC(C)(C)c1ccc(C(=O)NNC(=S)NCc2ccco2)cc1	15	-13%	15%	-2%	23µM*	u
COC(=O)c1[nH]c2cc(OC)c(OC)cc2c1NC(=O)CN1CCN(Cc2ccccc2)CC1	x	x	1.6µM*	x	x	x
COc1ccc(C23CC4CC(CC(C4)C2)C3)cc1C(=O)NCCN(C)C	-13	u	-17%	u	8.2µM*	21µM*
COC(=O)CCCCCN1C(=O)NC(c2ccccc2)C(C(=O)OCc2ccccc2)=C1C (stereo not drawn)	50	-3%	-8%	-19%	16µM*	21µM*
CC1CCN(C(=S)c2cn(Cc3ccccc3F)c3ccccc23)CC1	-9	-11%	-1%	-8%	u	u
CCOc1ccccc1NC(=O)Cn1cnc2c1c(=O)n(C)c(=O)n2C	x	x	x	x	-27%	u
COc1cccc(C(O)c2ncc(-c3ccccc3)[nH]2)c1 (stereo not drawn)	18	7%	x	15%	-23%	u
O=c1cc(-c2ccccc2)nc(SCc2nc(-c3cccc(C(F)(F)F)c3)no2)[nH]1	x	x	x	x	6%	-6%
CCOC1=C2CN(S(=O)(=O)c3ccc(C)cc3)[C@H](c3cccc(Cl)c3)C[C@@H]2N(S(=O)(=O)c2ccccc2[N+](=O)[O-])[C@H](c2ccccc2)C1	-11	10%	x	19%	-7%	-5%
CCN1CCc2c(C#N)c(N3CCCCC3)nc(NCc3ccccc3)c2C1	-24	u	x	u	16µM*	21µM*
NC(N)=NCC1COC2(CCCCC2)O1 (stereo not drawn)	x	x	x	x	-2%[21.1 µM]	-4%[21.1 µM]
Cc1cccc(-c2noc(-c3ccc(N4CCCC4)c([N+](=O)[O-])c3)n2)c1	x	x	x	x	u	-21%
CCN(CC)C(=O)C1CCCN(c2ncnc3c2cnn3-c2cccc(C)c2)C1 (stereo not drawn)	-56*	-13%	u	-26%	16µM*	u
